The source of these data is PubChem BioAssay (EPA / NIEHS).

The structures appear in SMILES notation. Results filed as inconclusive are left out. Active and inactive are the calls of the source. The calls were made as follows: active = hit-call score of the fitted dose curve at least 0.9, where 1 is the maximum; inconclusive = response in the unintended direction; inactive = score below 0.9.

Read-out in this assay: organic anion transporter (SLCO1B1), SLCO1B1 (gene 10599)
The experiment in a line: CLD_SLCO1B1_24hr: CellzDirect (CLD) Gene Expression Assay for organic anion transporter (SLCO1B1) at 24 hours (AID 2283690). The procedure:
CLD_24hr is a cell-based, multiplexed-readout assay that uses hepatocyte, a human liver primary cell, with measurements taken at 24 hours after chemical dosing in a 96-well plate.CLD_SLCO1B1_24hr is one of 16 assay component(s) measured or calculated from the CLD_24hr assay. It is designed to make measurements of mRNA induction, a form of inducible reporter, as detected with chemiluminescence signals by Quantitative Nuclease Protection Assay (qNPA) technology.Data from the assay component CLD_SLCO1B1_24hr was analyzed at the endpoint, CLD_SLCO1B1_24hr, in the positive analysis fitting direction relative to DMSO as the negative control and baseline of activity. Using a type of inducible reporter, gain-of-signal activity can be used to understand changes in the reporter gene as they relate to the gene SLCO1B1. Furthermore, this assay endpoint can be referred to as a primary readout. To generalize the intended target to other relatable targets, this assay endpoint is annotated to the transporter intended target family, where subfamily is organic anion transporter.
Human hepatocyte cultures were treated daily for two consecutive days with fresh dosing solutions containing appropriate concentrations of the 320 ToxCast chemicals (chemical identities were blinded to CellzDirect and other ToxCast collaborators), vehicle control (0.2% DMSO), and positive control inducers as summarized in Table 1. Due to the large number of treatment groups and chemicals examined, the ToxCast chemicals were divided into two groups (spanning two independent cultures of hepatocytes from separate donor preparations (Hu778: ToxCast plates 1 and 2; Hu776: ToxCast plates 3 and 4). Each preparation of human hepatocyte cultures was treated with respective vehicle control, medium only control, set of six positive controls/reference chemicals for the five hepatic receptor pathways, and a subset of eight of the ToxCast chemicals (indoxacarb, pyrithiobac-sodium, norflurazon, cyhalofop-butyl, methomyl, thiram, acetochlor, and propiconazole). These replicate data, coupled with internal replicates designed within the blinded ToxCast chemical library, provided additional data to evaluate interindividual differences between hepatocyte preparations and their potential impact on chemical profiles.Cell morphology and integrity were evaluated using phase-contrast microscopy as an indicator of hepatocyte cell health (Tyson & Green, 1987). Cultures for each treatment group (i.e., media, vehicle [0.2% DMSO], positive control inducers [multiple concentrations], and the ToxCast chemicals [multiple concentrations]) were observed and cell morphology was assessed relative to vehicle control cultures at each harvest time point (0, 6, 24, or 48 h). […] Images were evaluated at the conclusion of the study to assess changes in cell integrity and account for the effects of chemical exposure on uncharacteristic changes in concentration-dependent gene expression profiles. The results from these determinations of apparent cytotoxicity were annotated (yes/no) alongside the corresponding qNPA data for reference.At the conclusion of each treatment period, hepatocyte cultures (96-well) were washed with 1 volume of HBSS, lysed by addition of 25 ul ArrayPlate lysis buffer (HTG, Tucson, AZ), and 70 ul/well of Denaturation Oil, denatured by incubation at 95C for 10 min, and frozen at approximately -70C until analysis by nuclease protection assay (qNPA) (Roberts et al., 2007). For qNPA analysis, cell lysates were thawed at 50C for approximately 30 min, qNPA probes were added, and samples were incubated at 95C for 10 min to begin the detection process by denaturing the target RNA, dissociating the duplexes and secondary structure hybridization. At the conclusion of the hybridization period, S1 nuclease reagent was added to each sample to digest all nonprotected nucleotides at 50C for 60-90 min. […]
On to `CC(=NC#N)N(C)Cc1ccc(Cl)nc1`, for which the compound was called inactive.

Regarding `CC(C1CC1)C(O)(Cn1cncn1)c1ccc(Cl)cc1` (centres undefined), the result was inactive. The entry for `CN1COCN(Cc2cnc(Cl)s2)C1=N[N+](=O)[O-]` is “inactive”; for `CNC(=O)Oc1cccc2c1OC(C)(C)O2` it is “inactive”; for `CCOP(=S)(OCC)OC(Cl)C(Cl)(Cl)Cl` (centres undefined) it is “inactive”. Then `CSC1=N[C@@](C)(c2ccccc2)C(=O)N1Nc1ccccc1`, with “inactive”. On to `CCCOc1nn(C(=O)NS(=O)(=O)c2ccccc2C(=O)OC)c(=O)n1C`, for which the call was inactive. The entry for `CCNc1nc(Cl)nc(NC(C)(C)C#N)n1` is “inactive”. The entry for `CNC(=O)ON=C(C)SC` is “inactive”; for `CC(C)[C@H](C(=O)O[C@H](C#N)c1cccc(Oc2ccccc2)c1)c1ccc(Cl)cc1` it is “inactive”; for `COP(=O)(OC)C(O)C(Cl)(Cl)Cl` (centres undefined) it is “inactive”. `CN(C)NC(=O)CCC(=O)O`: the compound was called inactive.

On to `CCc1cccc(CC)c1N(COC)C(=O)CCl`, for which the call was inactive. The entry for `CC(C)=CC1C(C(=O)OCN2C(=O)C3=C(CCCC3)C2=O)C1(C)C` (centres undefined) is “inactive”. Then `CC1(C(=O)Nc2ccc(O)c(Cl)c2Cl)CCCCC1`, with “inactive”. For `COP(=O)(NC(C)=O)SC` (centres undefined), the call was inactive. The entry for `COc1cccc(C(=O)NN(C(=O)c2cc(C)cc(C)c2)C(C)(C)C)c1C` is “inactive”; for `CCOP(=O)(OCC)Oc1cc(C)nc(C(C)C)n1` it is “inactive”; for `COc1ccc(C(=CC(=O)N2CCOCC2)c2ccc(Cl)cc2)cc1OC` it is “inactive”.

`CCOP(=S)(OCC)SCCSCC`: the outcome was inactive. The entry for `C#CCC1=C(C)C(OC(=O)C2C(C=C(C)C)C2(C)C)CC1=O` (centres undefined) is “inactive”. Then `Nc1nc(N)nc(NC2CC2)n1`, with “inactive”. Turning to `CN(C)C(=O)Nc1cccc(C(F)(F)F)c1`, the result was inactive.

Consider `CC(COc1ccc(Oc2ccccc2)cc1)Oc1ccccn1` (centres undefined), for which the call was inactive. The entry for `CCc1cnc(C2=NC(C)(C(C)C)C(=O)N2)c(C(=O)O)c1` (centres undefined) is “inactive”; for `O=c1ccc(=O)[nH][nH]1` it is “inactive”; for `CCCCSP(=O)(SCCCC)SCCCC` it is “inactive”. Then `CCCSP(=O)(OCC)Oc1ccc(Br)cc1Cl` (centres undefined), with “inactive”; and `Cc1nn(-c2cc(NS(C)(=O)=O)c(Cl)cc2Cl)c(=O)n1C(F)F`, with “inactive”; and `CCOP(=O)(SC(C)CC)N1CCSC1=O` (centres undefined), with “inactive”.

For `CNC(=O)ON=C(SC)C(=O)N(C)C`, the outcome was inactive. The entry for `CN(C)[C@@H]1C(=O)C(C(N)=O)=C(O)[C@@]2(O)C(=O)C3=C(O)c4c(O)cccc4[C@@](C)(O)[C@H]3[C@H](O)[C@@H]12` is “inactive”; for `COc1cc(OC)nc(Sc2cccc(Cl)c2C(=O)O)n1` it is “inactive”; for `O=C(O)c1cc(Oc2ccc(C(F)(F)F)cc2Cl)ccc1[N+](=O)[O-]` it is “inactive”.

For the compound `S=C1NCCN1`, the compound was classed as inactive. For `CCOC(=O)COc1cc(-c2nn(C)c(OC(F)F)c2Cl)c(F)cc1Cl`, the compound was classed as inactive. The entry for `CCOC(=O)CC(SP(=O)(OC)OC)C(=O)OCC` (centres undefined) is “inactive”; for `CCOP(=S)(OCC)Oc1ccc2c(C)c(Cl)c(=O)oc2c1` it is “inactive”; for `C=C(C)[C@H]1Cc2c(ccc3c2O[C@@H]2COc4cc(OC)c(OC)cc4[C@@H]2C3=O)O1` it is “inactive”.
